Screening data (PubChem BioAssay)
IL2 activator = qHTS of IL-2 Activators; IL-2 activation reporter assay, cell-based qHTS; stimulated with anti-CD3/CD4/CD28 beads; in transgenic mouse T cells; activation, % (series mostly up to about 46 µM); actives 0.065% (n = 360,000); AID 652025, 2013; in the data active means activation above about 50%; inconclusive means mostly about 30% to 49%
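Readout: EGFP and DsRed signals by fluorescent plate cytometry. Unstimulated transgenic mouse T cells received compound 60 min before antibody-bead stimulation, then incubated 18 h at 37 degrees C.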
BRCA1 expr up = qHTS Assay to Identify Small Molecule Activators of BRCA1 Expression | Potency, µM (titrated, usually from 46.1 µM), most hits filed as activators | actives 1.1% (n = 380,000) | MCF7-BRCA1-FFLuc reporter, luminescence, 48 h; response scale: scaled: vehicle 0%, 10 µM genistein 100% | AID 624202, 2012; further: nearly all actives have a fitted effect of over 80% in size
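Activators of BRCA1 expression were detected as increased firefly luciferase luminescence in engineered MCF7 cells after 48 h compound incubation. Signals were scaled to genistein 10 microM as full activation.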
ELG1 repair inh = qHTS screen for small molecules that inhibit ELG1-dependent DNA repair in human embryonic kidney (HEK293T) cells expressing luciferase-tagged ELG1. HEK293T ELG1-luciferase reporter, luminescence, 16 h; DNA damage induced by 5-fluorouridine. Potency, µM (series often up to 46.1 µM), usual class: inhibitors. actives 2.3% (n = 330,000); further: nearly all actives have a fitted effect of over 55% in size
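Luminescence from the luciferase reporter, measured 30 min after ONE-Glo reagent at room temperature, was the read-out. Beforehand, 2,000 cells per well were exposed for 16 hr at 37 °C to 5-fluorouridine together with compound or vehicle.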
Nrf2 ARE act = qHTS of Nrf2 Activators | AREc32 ARE-luciferase reporter (MCF7-derived line), luminescence, 24 h | actives 0.31% (n = 410,000) | Potency, µM (titrated, usually from 46.1 µM), most hits filed as activators; further: nearly all actives have a fitted effect of over 65% in size
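ARE activation measured as luciferase luminescence (Steady-Glo, 30 min RT) in AREc32_Fluc cells after 24 hr compound exposure at 37 deg C, 5% CO2; cells seeded overnight at 1000/well in OPTI-MEM, 5% FBS.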
Each line names hits and unclear results; the compound was inactive in the other large screens. In the library only some 3.1% were active in any assay of this set; here they are far more common. Unless noted, the call rests on the fitted dose curve; in most records, active means well fitted curve in the direction sought with a large enough effect; inconclusive means small, poorly fitted or top-dose-only effect, or another doubt; inactive means no such curve, though single readings can be large; an effect the other way counts as inactive or inconclusive.

Cc1cc(C(=O)N/N=C/c2ccc([N+](=O)[O-])s2)c2ccccc2n1	ELG1 repair inh 21µM
Cc1ccc(C(=O)N2CCN(c3ccc(F)cc3)CC2)cc1S(=O)(=O)N1CCCCC1	ELG1 repair inh inconclusive
COc1ccc(S(=O)(=O)NCc2cccnc2)cc1OC	none
CCCCOc1ccc(CSc2n[nH]c(C)n2)cc1	ELG1 repair inh inconclusive
COc1cccc2cc(C(=O)NCC3CCCO3)c(=O)oc12 (stereo unspecified)	ELG1 repair inh inconclusive
CN1/C(=C\C(=O)CSc2nnc(NCc3ccccc3)s2)C(C)(C)c2ccccc21	ELG1 repair inh 18µM
O=C1/C(=N\S(=O)(=O)c2cccs2)C([n+]2ccc(CCCc3ccccc3)cc2)=C([O-])c2ccccc21	ELG1 repair inh 13µM
COc1ccc(-c2nc3ccccc3nc2-c2ccccc2)cc1OC	ELG1 repair inh inconclusive
N#Cc1ccc(-c2cccs2)nc1SCc1ccc(Cl)cc1Cl	none (no result: IL2 activator, BRCA1 expr up, ELG1 repair inh)
c1ccc(N2CC3COc4ccccc4C3=N2)cc1 (stereo unspecified)	Nrf2 ARE act 8.9µM (no result: ELG1 repair inh)
O=C1c2cccc3cccc(c23)C(=O)N1CCN1CCN(CC(O)COCc2ccc(Cl)cc2)CC1 (stereo unspecified)	ELG1 repair inh 21µM
O=C(Nc1ccccc1F)c1ccc(Br)o1	ELG1 repair inh inconclusive
COc1cccc(CC(=O)NCc2ccc3c(c2)CCN3C(C)=O)c1	none (no result: IL2 activator, BRCA1 expr up, ELG1 repair inh)
O=C(c1ccc2c(=O)n(CCc3ccccc3)c(=O)[nH]c2c1)N1CCN(c2ccccc2)CC1	none
CN(C)C(=O)COc1ccc2cc(-c3ccccc3)c(=O)oc2c1	BRCA1 expr up 11µM, ELG1 repair inh inconclusive
Cc1ccnn1CC(=O)N/N=C/c1ccc([N+](=O)[O-])s1	ELG1 repair inh 13µM
N#Cc1ccc(-c2ccc(OCC(=O)Nc3cccnc3)cc2)cc1	ELG1 repair inh 14.6µM
Cc1nc(-c2ccc3c(c2)OCCCO3)cs1	BRCA1 expr up 2.51µM, ELG1 repair inh inconclusive
OC[C@@H]1CN(Cc2ccc3c(c2)OCO3)C[C@H](n2cnc3c(NCc4ccc(F)cc4)ncnc32)O1	none (no result: ELG1 repair inh)
COc1ccc(CNc2nc3c(c(=O)n(Cc4ccc(Br)cc4)c(=O)n3C)n2C)cc1	ELG1 repair inh inconclusive
CC12CCC(C(=O)N(c3ccc(Cl)cc3)C1=O)C2(C)C (stereo unspecified)	none
COC(=O)c1sccc1NC(=O)c1ccc(Br)o1	Nrf2 ARE act 5.6µM
O=C(CNC(=O)c1ccc(Cl)cc1)c1ccccc1	BRCA1 expr up inconclusive (no result: ELG1 repair inh)
O=C(/C=C/c1ccc2ccccc2c1)c1ccoc1	BRCA1 expr up 13µM, ELG1 repair inh inconclusive
C=CCC[C@@H](Cc1ccc(F)cc1)C(=O)OC[C@H](Cc1c[nH]c2ccccc12)NC(=O)[C@H](CC=C)CC(=O)N(CCO)Cc1ccccc1	ELG1 repair inh 18.3µM
O=C(NC(=S)NCCO)c1sc2ccccc2c1Cl	BRCA1 expr up 11µM, ELG1 repair inh inconclusive, Nrf2 ARE act inconclusive
COc1ccc(CNC(=O)c2oc3c(c2C)-c2nn(Cc4ccc(Cl)cc4)cc2CC3)cc1	none (no result: IL2 activator, BRCA1 expr up, ELG1 repair inh)
COCCn1c(SCC(=O)c2c[nH]c3ccccc23)nnc1-c1ccncc1	none
C=CC[C@H](CC(=O)NCCO)C(=O)NC[C@@H](OC(=O)[C@@H](CC=C)Cc1ccc(F)cc1)c1ccccc1	none
CC1Cc2nc(SCC(=O)Nc3ccc4c(c3)OCO4)n(Cc3ccccc3)c(=O)c2S1 (stereo unspecified)	BRCA1 expr up 11µM, ELG1 repair inh inconclusive
COc1cccc(-c2cc(C(=O)Nc3cc(OC)c(OC)c(OC)c3)on2)c1	none (no result: IL2 activator, BRCA1 expr up, ELG1 repair inh)
Cc1ccc(NC(=O)c2cc(S(=O)(=O)N3CCc4ccccc43)cn2C)c(Cl)c1	none (no result: IL2 activator, BRCA1 expr up, ELG1 repair inh)
COc1ccc(CC(=O)N2CCc3ccccc32)cc1	BRCA1 expr up 8.9µM, ELG1 repair inh inconclusive
O=C(CSc1nc(-c2ccccc2)c(-c2ccccc2)[nH]1)N1CCN(S(=O)(=O)c2ccccc2)CC1	ELG1 repair inh 16µM
CNc1ccc(/C=C(\C#N)c2ccccn2)cc1[N+](=O)[O-]	BRCA1 expr up 10µM, ELG1 repair inh inconclusive
Nc1c(-c2nc(-c3cccs3)no2)nnn1-c1cccc(F)c1	none (no result: IL2 activator, BRCA1 expr up, ELG1 repair inh)
CCn1c(C(=O)OC)cc2c1ccn2-c1ccc(F)cc1	BRCA1 expr up inconclusive, ELG1 repair inh inconclusive
Cc1nc(N2CCN(C(=O)c3ccco3)CC2)c2c3c(sc2n1)CCCC3	ELG1 repair inh 18µM
Cc1ccn2cc(-c3cnoc3C)nc2c1	BRCA1 expr up 10µM, ELG1 repair inh inconclusive
CCOC(=O)c1sc(=S)n(C)c1NC(=O)c1cccc(Br)c1	ELG1 repair inh 13µM
CC1CCCN(C(=O)CNC(=O)c2cccs2)C1 (stereo unspecified)	BRCA1 expr up 10µM, ELG1 repair inh inconclusive
Cc1ccc(OCC(=O)NCC2(N3CCOCC3)CCCCC2)cc1C	none (no result: IL2 activator, BRCA1 expr up, ELG1 repair inh)
Cc1ccc(O)c(C(=O)c2cnc3c(c2)COc2ccccc2-3)c1	ELG1 repair inh 16µM
COc1cc(OC)cc(C(=O)Nc2ccc([N+](=O)[O-])cn2)c1	none
Cc1ccc(-n2nc(C(=O)Nc3ccc(Br)cc3C)c(=O)n(C)c2=O)cc1	none (no result: IL2 activator, BRCA1 expr up, ELG1 repair inh)
COc1ccc(/C=C2\SC(=S)N(Cc3cccnc3)C2=O)cc1C	ELG1 repair inh inconclusive, Nrf2 ARE act inconclusive
CCOC(=O)c1ccc(NC(=O)c2cn(-c3ccccc3)nc2-c2ccncc2)cc1	ELG1 repair inh 18.4µM
COC(=O)c1sccc1NC(=O)c1ccccc1	Nrf2 ARE act 7.1µM
O=[N+]([O-])c1ccccc1OCCCn1cnc2ccccc21	BRCA1 expr up 2µM, ELG1 repair inh inconclusive
CC(=O)n1c(C=Nc2ccc(Cl)cc2)c(O)c2ccccc21	IL2 activator 83.7, ELG1 repair inh inconclusive, Nrf2 ARE act inconclusive
CCCCc1nc(NCCNC(=O)c2ccco2)c(C#N)c2c1CSC(C)(C)C2	ELG1 repair inh 14.6µM
O=C(Nc1ccc(Cl)c(S(=O)(=O)N2CCOCC2)c1)C1CCC1	ELG1 repair inh inconclusive
COc1cccc(C(=O)Nc2ccc(F)c(F)c2F)c1	BRCA1 expr up 3.5µM, ELG1 repair inh inconclusive
S=C(c1ccc(-c2cccc(Cl)c2)o1)N1CCOCC1	BRCA1 expr up 3.5µM, ELG1 repair inh inconclusive
COc1ccc(/C(C)=N/OCC(=O)N=Nc2c(O)[nH]c3ccc(Br)cc23)cc1	ELG1 repair inh inconclusive
CCCCOc1ccc(C2(C)CC(=O)NC2=O)cc1 (stereo unspecified)	BRCA1 expr up 13µM, ELG1 repair inh inconclusive
COc1ccc(N=Nc2ccc(CO)cc2)cc1	BRCA1 expr up inconclusive (no result: ELG1 repair inh)
